Rows were chosen to be rich in hits. Some 7.3% of all compounds tested hit in one or more screens of this group.
Tau fluor counter – counter-screen for tau fibril formation inhibitors | Potency, µM (highest dose often 57.7 µM), for the others: top-dose activity change, negative = decrease | 280,000 tested, 0.93% active | AID 1463 | tau K18 P301L Alexa594 fluorescence, heparin fibrillization; also: nearly all actives have a fitted effect of over 55% in size
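Human K18 P301L tau (15 uM unlabeled plus 0.24 uM Alexa 594-labeled, final) in 100 mM sodium acetate pH 7 was mixed with compound and 20 uM heparin and incubated 6 hr at 37 C.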
Tau fibril FP – tau fibrillization inhibition (FP). K18 P301L tau heparin fibrillization, Alexa594 FP, 6 h. Potency, µM (series often up to 57.7 µM), for inactives: at the top dose activity, negative = inhibition, hits mostly inhibitors. 280,000 tested, 0.39% active; also: nearly all actives have a fitted effect of over 55% in size
Target sequence (P10636 561-689 P618L limits assumed): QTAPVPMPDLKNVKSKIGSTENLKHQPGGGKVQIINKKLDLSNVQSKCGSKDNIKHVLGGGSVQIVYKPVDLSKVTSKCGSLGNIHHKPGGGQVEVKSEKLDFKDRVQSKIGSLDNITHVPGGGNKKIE
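Compound effects on tau fibrillization are measured by Alexa 594 fluorescence polarization (ex 555, em 632 nm). K18 P301L tau is used at 15 uM with 0.24 uM labeled tracer, and 20 uM heparin induces aggregation over 6 hr at 37 C.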
Tau fibril ThT – blocks human tau fibril formation measured by thioflavin T; P10636; recombinant tau K18 P301L, heparin-induced fibrillization, ThT fluorescence; Potency, µM (doses to about 57.4 µM), without a hit: at the highest dose activity, negative = inhibition, hits mostly inhibitors; 270,000 tested, 2.1% active; also: nearly all actives have a fitted effect of over 55% in size
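Fibril formation assay: tau K18 P301L at 15 uM with trace Alexa 594 label, heparin inducer 20 uM, pH 7 sodium acetate buffer, 37 C for 6 hr; endpoint ThT signal.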
Gal4-VP16 FLuc – Gal4-VP16 reporter inhibition counter-screen. Drosophila S2 Gal4-VP16 UAS-luciferase, luminescence, 20 h. Potency, µM (top dose mostly 53.6 µM), without a hit: at the highest dose activity, negative = inhibition, hits mostly inhibitors. 310,000 tested, 3.5% active;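 also: Gal4-VP16 expression switched on by copper sulfate through the metallothionein promoter; nearly all actives have a fitted effect of over 50% in size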
RORg inh – ROR gamma (mouse) transcription inhibition | Drosophila S2 Gal4-RORgamma UAS-luciferase reporter, 20 h | Potency, µM (series often up to 53.6 µM), without a hit: at the highest dose activity change, negative = inhibition, most hits filed as inhibitors | 310,000 tested, 5.4% active | AID 2551; also: nearly all actives have a fitted effect of over 60% in size
Target sequence (P51450 whole entry, looked up, the tested form may be a part): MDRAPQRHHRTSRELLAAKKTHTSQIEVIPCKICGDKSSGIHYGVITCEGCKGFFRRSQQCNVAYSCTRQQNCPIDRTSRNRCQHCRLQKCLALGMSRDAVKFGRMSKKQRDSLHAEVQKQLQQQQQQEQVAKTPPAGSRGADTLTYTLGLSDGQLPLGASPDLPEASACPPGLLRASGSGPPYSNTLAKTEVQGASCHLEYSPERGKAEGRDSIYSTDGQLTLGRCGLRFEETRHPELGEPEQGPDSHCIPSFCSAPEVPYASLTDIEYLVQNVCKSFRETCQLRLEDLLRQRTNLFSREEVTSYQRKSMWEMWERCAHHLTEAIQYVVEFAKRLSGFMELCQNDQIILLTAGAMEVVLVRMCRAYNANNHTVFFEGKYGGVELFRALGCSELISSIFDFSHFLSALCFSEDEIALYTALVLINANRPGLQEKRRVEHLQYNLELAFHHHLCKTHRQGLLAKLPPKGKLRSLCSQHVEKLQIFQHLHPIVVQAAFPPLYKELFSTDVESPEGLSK
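Drosophila S2 cells stably expressing Gal4-DBD/mouse RORγ fusion under metallothionein promoter plus UAS-luciferase; compound 1 h, then 700 uM CuSO4 induction for 20 h at ambient temperature; inhibition read as reduced luminescence.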
Starred values were filed as active, the others as inactive; ? = inconclusive; . = no result shown; [ ] = remark or other dose. Calls follow the shape of the dose curve; as a rule, active = well fitted curve in the direction sought with a large enough effect; inconclusive = small, poorly fitted or top-dose-only effect, or another doubt; inactive = no such curve, though single readings can be large; an effect the other way counts as inactive or inconclusive. % is scaled to controls: 0 for no effect and ±100 for the full control effect; potency is read from the fitted curve at half-maximal effect.

SMILES	Tau fluor counter	Tau fibril FP	Tau fibril ThT	Gal4-VP16 FLuc	RORg inh
NNc1nc2ccc(Cl)cc2s1	14.1µM*[quencher]	?	22.4µM*	?	?
COc1ccccc1CNC(=S)Nc1ccc2nc(N3CCN(C)CC3)cc(C)c2c1	20µM*[quencher]	?	?	-2.9%[10 µM]	9.2%
Nc1n[nH]c(N)c1N=Nc1ccc(F)cc1	?	0.6%	?	-3.2%	-2.9%
C=C(C)COc1ccc(-c2[nH]ncc2Oc2cccc(OC)c2)c(O)c1	8.91µM*[quencher]	?	-15.1%	?	6.31µM*
O=C(NC1CC1)c1sc2ccccc2c1Cl	.	.	.	5.7%	-4.5%
CCN(CC)C1CC(=O)N(c2cccc(C)c2)C1=O (centres undefined)	-5.5%	0.3%	?	7.08µM*	-142.5%
O=C(Cc1c(F)cccc1Cl)Nc1ccccc1-c1ccccc1	.	.	.	-4.6%	-31.7%
O=C(Nc1ncccn1)c1ccc([N+](=O)[O-])o1	-6.4%	-11.4%	-12.2%	?	14.1µM*
CN1CCN(S(=O)(=O)c2ccc(NC(=O)c3ccccc3F)cc2)CC1	.	.	.	5.2%	-12.3%
O=C1C(Cl)=C(NCc2cccnc2)C(=O)c2ccccc21	.	.	.	?	10µM*
Cc1cccc(N2C(=O)CC(N3CCOCC3)C2=O)c1 (centres undefined)	6.1%	5.9%	-2.7%	10.0%	-16.6%
Cc1nc2cc(N3CCCCC3)c(NC(=O)c3ccncc3)cc2c(=O)n1Cc1ccc(Cl)cc1	-4.3%	2.7%	-5.9%	-2.6%	21.1%
Cc1ccc(C)c(NC(=S)NC2CC3CCCC(C2)N3CC(C)C)c1 (centres undefined)	-0.8%	1.9%	-6.0%	?	14.1µM*
COc1ccc(C(=O)Nc2nnc(SCC(=O)Nc3ccc(NC(C)=O)cc3)s2)c(OC)c1	.	.	.	-28.1%	?
O=C1CCCc2cc(S(=O)(=O)N3CCCC(C(=O)NCc4ccc(Cl)cc4)C3)ccc2N1 (centres undefined)	-12.9%	-10.2%	-8.2%	.	.
O=[N+]([O-])c1cc(/C=N/NC(=S)Nc2ccccc2Cl)ccc1Cl	?	?	?	3.55µM*	3.16µM*
O=[N+]([O-])c1ccccc1-c1cc(-c2cc(Cl)ccc2O)n[nH]1	14.1µM*[quencher]	?	?	?	15.8µM*
Cc1cc(S(=O)(=O)N2CCOCC2)ccc1NC(=O)c1ccc(F)cc1	.	.	.	-1.2%	?
O=[N+]([O-])c1ccc(/C=C/C2=NN(c3ccccc3)C(c3ccco3)C2)cc1 (centres undefined)	?	-8.7%	3.55µM*	20µM*	?
COc1ccc(NCN2C(=O)C3C4C=CC(C4)C3C2=O)cc1 (centres undefined)	-14.3%	-7.1%	-12.3%	-1.2%	-34.5%
COCCNC(=S)NNC(=O)c1cc(C2CC2)nc2ccccc12	.	.	.	-27.0%	11.2µM*
Cc1ccc(O)c(N=Nc2ccccc2)n1	-14.3%	8.0%	17.8µM*	2.82µM*	1µM*
Cc1nc(-n2[nH]c3c(c2=O)CCCC3)[nH]c(=O)c1Cc1ccccc1	-10.2%	-1.6%	-3.4%	2.51µM*	2.24µM*
O=C(CCCl)Nc1nnc(SCC(=O)NC2CCCC2)s1	.	.	.	2µM*	-37.8%
CN(C(=O)Nc1ccccc1)C1CCCc2ccccc21 (centres undefined)	.	.	.	7.3%	13.3%
SMILES	Tau fluor counter	Tau fibril FP	Tau fibril ThT	Gal4-VP16 FLuc	RORg inh
Cc1ccc(N=C2SC(C(=O)NCCc3ccccc3)CC(=O)N2C)cc1C (centres undefined)	-13.1%	4.0%	-0.6%	2.2%	32.2%
CCCn1c(C2CCCN2c2nc(-c3cccc(Br)c3)cs2)nc2ccccc21 (centres undefined)	.	.	.	?	2.51µM*
O=C(/C=C/c1ccccc1)Nc1cccc(C(=O)O)c1	-4.3%	0.3%	6.1%	5.62µM*	3.98µM*
CC(=O)Nc1ccc(NC(=O)Nc2ccccc2)cc1	.	.	.	24.5%	-2.2%
S=C(Nc1ccccc1Cl)NC1CC2CCCC(C1)N2C1CC1 (centres undefined)	6.9%	7.8%	2.7%	-1.0%	11.2µM*
COc1cc(/C=C/C(=O)c2ccccc2O)cc(OC)c1OC	-5.0%	10.8%	?	?	2µM*
COc1ccccc1/C(C)=N/NC(=O)c1nnn(-c2nonc2N)c1C(C)C	.	.	.	-29.2%	7.08µM*
Cc1cccnc1NC(=S)Nc1ccc(Br)cc1Cl	-14.2%	-7.0%	-11.3%	7.08µM*	2.51µM*
CCC(C)n1c(/C=C/c2ccccc2)nc2ccccc21 (centres undefined)	-2.0%	8.3%	-2.4%	12.6µM*	10µM*
CCC1(CC)N=C(c2ccccc2)C(=S)N1	-3.4%	-10.9%	-7.9%	11.2µM*	3.55µM*
COc1ccc(NC(=O)CC2C(=O)N(c3ccc(C)cc3)C(=O)N2C2CCCC2)cc1 (centres undefined)	-20.5%	7.7%	-4.7%	.	.
CC(=O)c1ccc(N2CCN(c3ccc(S(=O)(=O)NCCCN(C)C)cc3[N+](=O)[O-])CC2)cc1	-9.1%	3.6%	10µM*	?	-27.5%
CCOC(=O)c1cnc2c(-c3ccccc3)c(C)nn2c1N	-10.4%	-0.3%	?	11.5%	-9.4%
Cc1ccccc1N(CC(=O)NCC1CCCO1)C(=O)CCC(=O)Nc1nccs1 (centres undefined)	.	.	.	3.1%	4.7%
Cc1cc[n+](C(C)C(=O)c2ccc(-c3ccccc3)cc2)cc1 (centres undefined)	-9.3%	-8.0%	-12.2%	10µM*	?
COc1ccc2nc3cc(Cl)ccc3c(Nc3cc(C(C)C)c(O)cc3C)c2c1	7.08µM*[quencher]	?	5.01µM*	-7.8%	0.2%
O=C(Nc1ccc(Cc2ccncc2)cc1)c1ccc(S(=O)(=O)N2CCOCC2)cc1	-20.1%	-5.0%	-9.7%	7.08µM*	-41.2%
O=C1CN(C(=O)c2ccc(S(=O)(=O)N3CCCCC3)cc2)C(c2ccc(F)cc2)c2cc(Br)ccc2N1 (centres undefined)	-23.5%	?	-6.3%	.	.
COc1ccc2c(c1OC)CN(C)CCc1cc3c(cc1C(O)C2)OCO3 (centres undefined)	-13.8%	2.8%	-15.9%	-4.0%	-19.6%
Cc1ccc(N2CC(NC(=O)c3cc4ccccc4o3)CC2=O)cc1 (centres undefined)	-14.2%	-13.0%	-11.7%	.	.
Cc1c(N2C(=O)/C(=C3/C(=O)N(C)c4ccccc43)SC2=S)c(=O)n(-c2ccccc2)n1C	-4.7%	5.8%	?	8.8%	7.94µM*
COc1ccccc1NC(=S)NCC1CCC(CNC(=S)Nc2ccccc2OC)CC1 (centres undefined)	-11.1%	?	-2.2%	-10.8%	-27.6%
O=[N+]([O-])c1ccccc1/C=C/C=N/n1c(-c2ccco2)n[nH]c1=S	-8.1%	-2.8%	-2.2%	6.3%	8.91µM*
CC1(C)C(=O)C(c2ccccc2)=C2CN3C(=O)N(CCc4ccccc4)C(=O)C3(Cc3ccc(F)cc3)C=C21 (centres undefined)	-25.9%	2.0%	?	-5.0%	-2.8%
COc1ccc(NC(=O)Cn2c(=O)n(-c3ccc(CC(=O)NCC4CCCO4)cc3)c(=O)c3ccccc32)c(OC)c1 (centres undefined)	-5.9%	-5.9%	-3.5%	.	.
CCCCn1c(NC(=O)c2ccccc2)c(C#N)c2nc3ccccc3nc21	-12.6%	-6.2%	-2.4%	?	?
CCOc1ccccc1CN1CCc2nc(N3CCN(C)CC3)ncc2C1	-6.4%	6.1%	-14.0%	.	.
